Laboratory results from PubChem BioAssay AID1159580 (chemical genetic matrix, 2015).
Where “and” joins values, the source holds several entries; their conditions need not be identical. Equal values may be shown once. Hit rate of the full screen: of about 5,500 compounds, about 2,000 (36%) were called active. Not shown: some 18% with an inconclusive outcome. Rule as the data show it: active = normalized growth mostly below about 0.91 (no sharp cut-off); inconclusive = no clear call, values can overlap the other calls; inactive = mostly above about 0.92. Some of the results follow.

Assay: chemical genetic growth profiling, strain panel (AID 1159580);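 also: tested at 20 µM; growth read once vehicle control cultures reached saturation at 30 °C; 1 = growth at the plate median or of vehicle wells; lower values mean less growth of the strain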
Details: S. cerevisiae deletion strains, growth OD

Measured: normalized growth

CC(=O)CC1CCCCN1 (configuration not stated)
inactive: locus YAL013W, strain DEP1, hits give low values 1.01 | locus YAL021C, strain ccr4, hits give low values 1.02 | locus YAL026C, strain drs2, hits give low values 1.01 | locus YAL030W, strain snc1, hits give low values 1.02 | locus YBL061C, strain skt5, hits give low values 1.02 | locus YBR009C, strain hhf1, hits give low values 1.02 | locus YBR021W, strain FUR4, hits give low values 0.985 | locus YBR023C, strain chs3, hits give low values 1.03 | locus YBR171W, strain sec66, hits give low values 1.02 | locus YBR229C, strain ROT2, hits give low values 1.02 | locus YBR231C, strain swc5, hits give low values 1.01 | locus YBR279W, strain paf1, hits give low values 1.03 | locus YCL011C, strain gbp2, hits give low values 1.02 | locus YCL016C, strain dcc1, hits give low values 1.03 | locus YCL029C, strain bik1, hits give low values 0.99 | locus YCL061C, strain MRC1, hits give low values 1.01 | locus YCL069W, strain vba3, hits give low values 1 | locus YCR088W, strain abp1, hits give low values 1.02 | locus YDL005C, strain med2, hits give low values 1.02 | locus YDL035C, strain GPR1, hits give low values 1.02 | locus YDL040C, strain nat1, hits give low values 1.02 | locus YDL074C, strain BRE1, hits give low values 1.03 | locus YDL101C, strain DUN1, hits give low values 1.02 | locus YDL134C, strain PPH21, hits give low values 1.01 | locus YDL185W, strain tfp1, hits give low values 1 | locus YDL192W, strain arf1, hits give low values 0.992 | locus YDR001C, strain nth1, hits give low values 1.01 | locus YDR069C, strain doa4, hits give low values 1.01 | locus YDR101C, strain arx1, hits give low values 0.982 | locus YDR137W, strain rgp1, hits give low values 1.04 | locus YDR150W, strain NUM1, hits give low values 1.02 | locus YDR159W, strain sac3, hits give low values 1.01 | locus YDR162C, strain NBP2, hits give low values 1.03 | locus YDR195W, strain ref2 0.982 | locus YDR297W, strain sur2, hits give low values 1.01 | locus YDR318W, strain mcm21, hits give low values 0.993 | locus YDR334W, strain swr1, hits give low values 1 | locus YDR335W, strain msn5, hits give low values 1.01 | locus YDR388W, hits give low values 0.992 | locus YDR392W, strain spt3, hits give low values 0.981 | locus YDR502C, strain sam2, hits give low values 1 | locus YEL003W, strain gim4, hits give low values 1.01 | locus YEL037C, strain rad23, hits give low values 1.02 | locus YEL061C, strain CIN8 (second series), hits give low values 1.02 | locus YEL061C, strain CIN8, hits give low values 1.02 | locus YER015W, strain faa2, hits give low values 1.02 | locus YER016W, strain bim1, hits give low values 1.02 | locus YER110C, hits give low values 0.988 | locus YER111C, strain swi4, hits give low values 1.02 | locus YER155C, strain BEM2 (second series), hits give low values 1.01 | locus YER155C, strain BEM2, hits give low values 1.01 | locus YER167W, strain BCK2, hits give low values 1.01 | locus YFR010W, strain ubp6, hits give low values 1.01 | locus YGL078C, strain dbp3, hits give low values 0.991 | locus YGL086W, strain mad1, hits give low values 0.991 | locus YGL167C, strain pmr1, hits give low values 1.02 | locus YGL173C, strain kem1, hits give low values 1.01 | locus YGL227W, strain vid30, hits give low values 1.02 | locus YGL240W, strain doc1, hits give low values 1.01 | locus YGL248W, strain PDE1, hits give low values 1.02 | locus YGL253W, strain hxk2, hits give low values 1.02 | locus YGR078C, strain PAC10, hits give low values 1.02 | locus YGR135W, strain pre9, hits give low values 1 | locus YGR229C, strain SMI1, hits give low values 1.03 | locus YGR252W, strain gcn5, hits give low values 0.915 | locus YHR013C, strain ard1, hits give low values 1.02 | locus YHR027C, strain rpn1, hits give low values 1.01 | locus YHR030C, strain SLT2, hits give low values 1.01 and 0.991 | locus YHR079C, strain IRE1 (second series), hits give low values 0.994 | locus YHR079C, strain IRE1, hits give low values 1 | locus YHR094C, strain hxt1, hits give low values 0.991 | locus YHR129C, strain ARP1, hits give low values 0.974 | locus YHR142W, strain chs7, hits give low values 1.02 | locus YHR200W, strain rpn10, hits give low values 0.982 | locus YIL066C, strain RNR3, hits give low values 1.02 | locus YIL073C, strain SPO22, hits give low values 1.01 | locus YIL125W, strain kgd1, hits give low values 0.99 | locus YIR030C, strain dcg1, hits give low values 0.993 | locus YJL092W, strain hpr5, hits give low values 1.01 | locus YJL095W, strain BCK1 (second series), hits give low values 1.02 | locus YJL095W, strain BCK1, hits give low values 1.01 and 0.998 | locus YJL115W, strain asf1, hits give low values 1.02 | locus YJL129C, strain trk1, hits give low values 1.04 | locus YJL134W, strain LCB3, hits give low values 1.01 | locus YJL154C, strain vps35, hits give low values 1.02 | locus YJL164C, strain tpk1, hits give low values 1.03 | locus YJL166W, strain qcr8, hits give low values 1.03 | locus YJL168C, strain set2, hits give low values 0.991 | locus YJL187C, strain SWE1 (second series), hits give low values 1.02 | locus YJL187C, strain SWE1, hits give low values 1.01 | locus YJR043C, strain POL32, hits give low values 0.992 | locus YJR066W, strain TOR1, hits give low values 0.975
